Screens from PubChem BioAssay.
Rv3671c inh – Rv3671c (M. tuberculosis) protease inhibition; P9WHR9; inhibition, % at 5.96 µM; actives 0.048% (n = 320,000); AID 2606; in the data active = inhibition above about 38%;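 note: extracellular domain of Rv3671c used as enzyme; 0% = enzyme with DMSO and 100% = no enzyme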
Mtb FBA inh – inhibitors of M. tuberculosis fructose-bisphosphate aldolase; P9WQA3; purified M. tuberculosis FBA, fluorescence read-out; inhibition, % at 1 µM; actives 2.3% (n = 360,000); AID 588726; in the data active = inhibition above about 27%;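 note: 0% = vehicle and 100% = reference inhibitor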
RecA splice inh – Mtb RecA intein splicing inhibition | cell-free RecA intein splicing, fluorescence | inhibition, % (no concentration beside the values) | actives 0.75% (n = 290,000) | AID 2221; in the data active = inhibition above about 30%;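 note: 0% = vehicle wells and 100% = reference inhibitor control wells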
Target sequence (P9WHJ3 whole entry, looked up, canonical isoform): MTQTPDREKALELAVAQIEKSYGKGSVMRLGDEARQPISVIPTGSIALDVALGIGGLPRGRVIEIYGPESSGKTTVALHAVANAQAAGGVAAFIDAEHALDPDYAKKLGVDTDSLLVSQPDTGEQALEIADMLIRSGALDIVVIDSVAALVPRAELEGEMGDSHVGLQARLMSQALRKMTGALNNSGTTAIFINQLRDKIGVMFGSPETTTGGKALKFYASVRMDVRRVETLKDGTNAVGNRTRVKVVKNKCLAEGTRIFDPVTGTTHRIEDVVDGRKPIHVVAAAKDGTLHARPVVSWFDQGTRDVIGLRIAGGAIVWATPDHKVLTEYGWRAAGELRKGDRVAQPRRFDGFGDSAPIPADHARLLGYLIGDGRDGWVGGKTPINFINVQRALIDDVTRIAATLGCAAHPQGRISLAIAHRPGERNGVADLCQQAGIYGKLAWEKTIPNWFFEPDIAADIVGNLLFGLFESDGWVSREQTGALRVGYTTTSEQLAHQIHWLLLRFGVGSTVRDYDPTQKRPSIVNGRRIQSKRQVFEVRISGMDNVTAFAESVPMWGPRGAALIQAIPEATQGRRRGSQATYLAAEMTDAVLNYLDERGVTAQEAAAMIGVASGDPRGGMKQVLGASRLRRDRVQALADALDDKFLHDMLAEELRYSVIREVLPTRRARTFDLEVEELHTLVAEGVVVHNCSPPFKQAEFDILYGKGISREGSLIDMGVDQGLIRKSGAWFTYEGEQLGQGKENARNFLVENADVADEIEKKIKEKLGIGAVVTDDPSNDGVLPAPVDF
Mtb UGM inh – Mtb UDP-galactopyranose mutase inhibition; purified UGM, fluorescence polarization probe displacement; inhibition, % at 10 µM; actives 0.06% (n = 320,000); P9WIQ1; AID 504406; in the data active = inhibition above about 10%, passing the limit was not always enough
Vc quorum ag – quorum light induction in luxS cqsA deficient V. cholerae; V. cholerae BH1578 lux reporter, luminescence, 6 h; activation, % at 18.7 µM; actives 0.16% (n = 350,000); AID 588436; in the data active = activation mostly above about 9.7%, no sharp cut-off
GDH-TPI counter – inhibits GDH-TPI coupling enzymes, artifact for Mtb FBA screen | actives 1.2% (n = 360,000) | GDH-TPI coupled enzyme counterscreen, NADH absorbance | inhibition, % at 4.8 µM; in the data active = inhibition above about 30%;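 note: 0% = DMSO wells and 100% = wells lacking the enzyme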
Active calls of the source: *. A selection: hits, their analogues and other compounds. The true share with any hit is near 4.1%.

`Cc1cc(NC(=O)COC(=O)c2c(Cl)cccc2Cl)no1` gave Rv3671c inh 1, Mtb FBA inh -1, Mtb UGM inh -2, Vc quorum ag inactive and GDH-TPI counter 8.
Screening O=C(N/N=C/C=C\c1ccco1)c1ccccn1 returned Rv3671c inh 1, Mtb FBA inh -3, RecA splice inh 1, Mtb UGM inh -1, Vc quorum ag 0 and GDH-TPI counter 35*.
For C[C@H]1CN([C@@H](C)CO)C(=O)CCCn2nncc2CO[C@@H]1CN(C)Cc1cccc2c1OCCCO2 the results were Mtb FBA inh 3, Vc quorum ag -1 and GDH-TPI counter -2.
Screening CC1(C)CC(=O)C=C(c2ccc(-c3ccc(S(C)(=O)=O)cc3)cc2)C1=O returned Mtb FBA inh -1, Vc quorum ag -2 and GDH-TPI counter 2.
O=C1NC2(C=Cc3c(ccc4ccccc34)O2)Oc2ccccc21 (centres undefined) was read as Rv3671c inh 3, Mtb FBA inh 152*, RecA splice inh -4, Mtb UGM inh -5, Vc quorum ag -3 and GDH-TPI counter 8.
Screening Cc1ccc(C(=O)n2cnc3ccccc32)cc1C returned Rv3671c inh 5, Mtb FBA inh 2, RecA splice inh 36*, Mtb UGM inh 1, Vc quorum ag -8 and GDH-TPI counter 9.
`O=C(O)CC(C(=O)O)C(=Cc1ccccc1)c1ccccc1` (centres undefined) gave Mtb FBA inh 1, Vc quorum ag inactive and GDH-TPI counter -1.
Screening COc1cc2c(cc1OC)C(c1ccc(-c3ccc(Cl)cc3Cl)o1)=NCC2 returned Rv3671c inh -10, Mtb FBA inh 2, RecA splice inh 0, Mtb UGM inh -2 and GDH-TPI counter 32*.
O=C(NCc1ccco1)/C(=C/C=C/c1ccccc1)NC(=O)c1ccco1 was read as Rv3671c inh -5, Mtb FBA inh 0, RecA splice inh 2, Mtb UGM inh 0, Vc quorum ag 0 and GDH-TPI counter 18.
CCOC(=O)c1ccccc1NC(=O)CSC(C)C(=O)Nc1cc(C)on1 (centres undefined) was read as Rv3671c inh 1, Mtb FBA inh 2, RecA splice inh 1, Mtb UGM inh -1, Vc quorum ag 5 and GDH-TPI counter 3.
Screening CCOc1cc(/C=N/NC(=O)C(N)=O)cc(Br)c1O returned Rv3671c inh 0, Mtb FBA inh -7, RecA splice inh -6, Mtb UGM inh 1, Vc quorum ag 0 and GDH-TPI counter 23.
`COc1ccc(C(=O)N/C(=C\c2ccc(-c3cccc([N+](=O)[O-])c3)o2)C(=O)NCCCN2CCOCC2)cc1` gave Mtb FBA inh -3, Vc quorum ag 0 and GDH-TPI counter 47*.
`Cc1nc(NC(=O)c2ccco2)sc1C(=O)Nc1ccc(Br)cc1` gave Rv3671c inh -34, Mtb FBA inh 11, RecA splice inh 1, Mtb UGM inh 2, Vc quorum ag -9 and GDH-TPI counter 52*.
Screening COC(=O)c1ccc(C)c(NC(=O)CSc2nnc3ccccn23)c1 returned Rv3671c inh 4, Mtb FBA inh 3, Mtb UGM inh -2, Vc quorum ag -1 and GDH-TPI counter 5.
For COc1ccc(C(=O)Nc2ccc(OC)c([N+](=O)[O-])c2)cc1Br the results were Rv3671c inh -21, Mtb FBA inh 1, RecA splice inh 1, Mtb UGM inh 0, Vc quorum ag 29* and GDH-TPI counter 5.
`Cc1cc(OCC(=O)OCC(=O)c2c(N)n(C)c(=O)n(C)c2=O)ccc1Cl` gave Rv3671c inh -10, Mtb FBA inh -1, Mtb UGM inh 2, Vc quorum ag 1 and GDH-TPI counter 2.
Screening COc1cc(/C=N/NC(N)=S)ccc1OCC(=O)N1CCOCC1 returned Rv3671c inh -7, Mtb FBA inh 0, RecA splice inh -7, Vc quorum ag 2 and GDH-TPI counter 31*.
Cc1ccc(-c2nc3sc(C#N)c(N)n3c(=O)c2C#N)cc1 was read as Rv3671c inh -13, Mtb FBA inh -1, RecA splice inh -6, Mtb UGM inh 13*, Vc quorum ag 0 and GDH-TPI counter -8.
For O=C(COC(=O)c1cccc(Cl)c1)NC1CCS(=O)(=O)C1 (centres undefined) the results were Rv3671c inh 10, Mtb FBA inh 3, Vc quorum ag -3 and GDH-TPI counter 7.
`CN(C)c1ccc(/C=N/NC(=O)c2cnc3ccccc3c2)cc1` gave Rv3671c inh 9, Mtb FBA inh -2, RecA splice inh 12, Mtb UGM inh 3, Vc quorum ag -1 and GDH-TPI counter 32*.
Screening O=C(O)c1sc2cc(C(F)(F)F)cnc2c1-c1ccccn1 returned Rv3671c inh 11, Mtb FBA inh 146*, RecA splice inh 1, Mtb UGM inh 1, Vc quorum ag 0 and GDH-TPI counter 12.
Cc1nc(N)sc1C(=O)N/N=C/c1c[nH]c2ccccc12 was read as Rv3671c inh -4, Mtb FBA inh -2, RecA splice inh -3, Mtb UGM inh 0, Vc quorum ag -2 and GDH-TPI counter 56*.
For COc1cc(OC)cc(-c2c(-c3cccs3)c3cc(-c4ccc(SC)cc4)ccc3n2C)c1 the results were Rv3671c inh -7, Mtb FBA inh 0, Mtb UGM inh -1, Vc quorum ag -4 and GDH-TPI counter 9.
C=C(C)Cn1c2ccc(NC(=O)NCc3ccccc3)cc2c(=O)n1C was read as Mtb FBA inh 166*, Vc quorum ag inactive and GDH-TPI counter -11.
For O=C1C2C3C=CC(C4CC34)C2C(=O)N1/N=C/c1ccc(-c2ccc(F)cc2[N+](=O)[O-])o1 (centres undefined) the results were Rv3671c inh 4, Mtb FBA inh -5, RecA splice inh -1, Mtb UGM inh -1, Vc quorum ag 0 and GDH-TPI counter 32*.
O=C1CC(C(=O)O)S/C(=N\N=C\c2ccc(Br)cc2)N1 (centres undefined) was read as Rv3671c inh -1, Mtb FBA inh 0, RecA splice inh 0, Mtb UGM inh -1, Vc quorum ag -1 and GDH-TPI counter 66*.
For Fc1cccc(Cc2c(C3CCCCC3)nc3ccc(Cl)cn23)c1 the results were Mtb FBA inh -3.
Screening CC1=CC(c2ccccc2)n2nc(N3C(=O)C4CC=CCC4C3=O)nc2N1 (centres undefined) returned Rv3671c inh 1, Mtb FBA inh 175*, RecA splice inh -11, Mtb UGM inh 1, Vc quorum ag 7 and GDH-TPI counter 3.
For O=C1NC2=C(CCc3ccccc32)C(c2ccccc2)N1 (centres undefined) the results were Rv3671c inh -36, Mtb FBA inh 8, RecA splice inh 47*, Mtb UGM inh -1, Vc quorum ag 0 and GDH-TPI counter 2.
`O=[N+]([O-])c1ccc2[nH]c(O)c(N=NC(=S)NCC3CCCO3)c2c1` (centres undefined) gave Rv3671c inh 0, Mtb FBA inh -2, RecA splice inh 1, Vc quorum ag 1 and GDH-TPI counter 14.
